# Data: article PMC7862700, “An all-to-all approach to the identification of sequence-specific readers for epigenetic DNA modifications on cytosine”
# How the values were obtained:
# Assay in all cases: DAPPL (digital affinity profiling via proximity ligation, sequencing); 10 mM Tris-HCl pH 7.5, 50 mM NaCl, 1 mM DTT, 4% glycerol, room temperature, 30 min; GST-TFs on glutathione beads, 16-mer random dsDNA library, 0.1% formaldehyde crosslink after washing; high values mean tight binding
# FLI1 = molecular target: T1, FLI1 (Homo sapiens, UniProt Q01543 1-452); settings: protein: recombinant; tags: N-terminal GST; dsDNA, one strand shown
# T1 sequence: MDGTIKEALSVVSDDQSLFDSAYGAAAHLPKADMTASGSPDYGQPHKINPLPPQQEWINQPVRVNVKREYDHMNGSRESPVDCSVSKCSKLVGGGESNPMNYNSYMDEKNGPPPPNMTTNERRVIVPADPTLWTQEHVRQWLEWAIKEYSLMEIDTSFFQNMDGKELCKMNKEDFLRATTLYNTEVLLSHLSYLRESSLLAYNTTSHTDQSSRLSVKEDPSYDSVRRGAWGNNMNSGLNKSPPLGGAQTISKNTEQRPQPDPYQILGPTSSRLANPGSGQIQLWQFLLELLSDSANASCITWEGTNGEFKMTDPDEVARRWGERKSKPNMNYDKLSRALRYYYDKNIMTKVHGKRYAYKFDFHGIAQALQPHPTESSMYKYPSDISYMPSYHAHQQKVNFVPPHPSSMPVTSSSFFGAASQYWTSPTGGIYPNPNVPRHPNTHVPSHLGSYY
# In short: (§1)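 The binding signal reported is, for every hexamer, its read frequency for a factor over its read frequency for the tag-only sample. Reads came from pools of yeast-expressed, GST-fused human transcription factors on glutathione beads, barcoded with DNA and mixed with that sample, which were incubated with 200 nmole of a random double-stranded 16-mer DNA library in Tris/NaCl/DTT/glycerol buffer at room temperature for 30 min. After washing, the pools were crosslinked with 0.1% formaldehyde, proximity-ligated with BsaI/T4 ligase for 1 h at 37 °C, PCR-amplified and sequenced on an Illumina NextSeq500.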
# ELK1 = molecular target: T2, ELK1 (Homo sapiens, UniProt P19419 1-428); settings: protein: recombinant; tags: N-terminal GST; dsDNA, one strand shown
# T2 sequence: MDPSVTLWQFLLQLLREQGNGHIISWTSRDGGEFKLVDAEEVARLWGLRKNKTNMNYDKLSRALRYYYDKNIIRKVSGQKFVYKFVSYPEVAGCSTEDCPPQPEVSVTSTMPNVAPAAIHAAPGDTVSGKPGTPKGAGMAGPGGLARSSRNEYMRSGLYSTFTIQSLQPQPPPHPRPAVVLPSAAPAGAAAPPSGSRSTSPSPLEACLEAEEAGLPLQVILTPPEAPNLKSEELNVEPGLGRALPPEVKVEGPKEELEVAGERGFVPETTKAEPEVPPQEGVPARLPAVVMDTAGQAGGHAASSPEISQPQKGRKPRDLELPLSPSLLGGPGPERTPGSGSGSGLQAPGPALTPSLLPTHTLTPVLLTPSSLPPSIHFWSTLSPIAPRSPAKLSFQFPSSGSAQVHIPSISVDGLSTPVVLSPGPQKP
# In short: as §1
# GABPA = molecular target: T3, GABPA (Homo sapiens, UniProt Q06546 1-454); settings: protein: recombinant; tags: N-terminal GST; dsDNA, one strand shown
# T3 sequence: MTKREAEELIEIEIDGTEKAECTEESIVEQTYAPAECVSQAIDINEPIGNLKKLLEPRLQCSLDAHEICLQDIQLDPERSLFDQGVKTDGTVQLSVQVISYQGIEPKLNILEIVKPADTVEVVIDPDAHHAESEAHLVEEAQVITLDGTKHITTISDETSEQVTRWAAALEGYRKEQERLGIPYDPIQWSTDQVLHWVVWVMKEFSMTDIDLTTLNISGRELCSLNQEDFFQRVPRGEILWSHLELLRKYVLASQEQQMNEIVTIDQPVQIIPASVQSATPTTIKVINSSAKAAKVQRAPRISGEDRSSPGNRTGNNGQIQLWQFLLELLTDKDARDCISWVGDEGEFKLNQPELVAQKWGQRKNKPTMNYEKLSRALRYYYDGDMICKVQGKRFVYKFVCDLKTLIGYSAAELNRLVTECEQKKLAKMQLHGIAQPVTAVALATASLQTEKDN
# In short: as §1
# ERG = molecular target: T4, ERG (Homo sapiens, UniProt P11308 1-479); settings: protein: recombinant; tags: N-terminal GST; dsDNA, one strand shown
# T4 sequence: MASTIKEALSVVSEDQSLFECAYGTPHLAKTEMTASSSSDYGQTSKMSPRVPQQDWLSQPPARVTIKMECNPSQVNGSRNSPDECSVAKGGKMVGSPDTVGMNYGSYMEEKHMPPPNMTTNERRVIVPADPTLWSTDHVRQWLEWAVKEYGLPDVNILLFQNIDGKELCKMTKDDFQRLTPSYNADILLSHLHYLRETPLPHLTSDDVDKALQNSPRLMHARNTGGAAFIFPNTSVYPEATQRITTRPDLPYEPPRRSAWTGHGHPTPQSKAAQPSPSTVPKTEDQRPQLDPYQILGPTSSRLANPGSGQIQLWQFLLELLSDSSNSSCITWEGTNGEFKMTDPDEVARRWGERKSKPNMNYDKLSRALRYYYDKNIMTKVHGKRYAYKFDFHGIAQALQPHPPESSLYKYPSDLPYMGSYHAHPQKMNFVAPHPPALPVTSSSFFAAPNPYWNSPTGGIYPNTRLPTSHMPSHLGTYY
# In short: as §1
# ELF1 = ELF1 (Homo sapiens, UniProt P32519 1-619); settings: protein: recombinant; tags: N-terminal GST; dsDNA, one strand shown
# Chain of ELF1 (P32519 whole entry): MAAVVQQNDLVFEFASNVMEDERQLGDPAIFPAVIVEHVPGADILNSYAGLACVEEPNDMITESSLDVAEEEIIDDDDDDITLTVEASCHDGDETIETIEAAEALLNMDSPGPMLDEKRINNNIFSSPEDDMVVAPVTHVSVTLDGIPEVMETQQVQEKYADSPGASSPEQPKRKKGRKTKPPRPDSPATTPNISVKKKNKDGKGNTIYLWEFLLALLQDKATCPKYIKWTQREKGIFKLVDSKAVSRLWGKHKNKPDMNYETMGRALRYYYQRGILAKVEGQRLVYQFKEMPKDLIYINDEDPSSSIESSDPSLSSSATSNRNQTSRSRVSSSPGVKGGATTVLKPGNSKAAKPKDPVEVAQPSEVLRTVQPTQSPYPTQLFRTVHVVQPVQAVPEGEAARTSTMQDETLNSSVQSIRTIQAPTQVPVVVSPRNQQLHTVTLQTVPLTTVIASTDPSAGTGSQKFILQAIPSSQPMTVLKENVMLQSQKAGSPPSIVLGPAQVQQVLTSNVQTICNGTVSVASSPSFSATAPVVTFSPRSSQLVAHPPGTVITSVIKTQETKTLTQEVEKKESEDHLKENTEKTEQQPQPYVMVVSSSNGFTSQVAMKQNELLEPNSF
# In short: as §1
# EHF = molecular target: T5, EHF (Homo sapiens, UniProt Q9NZC4 1-300); settings: protein: recombinant; tags: N-terminal GST; dsDNA, one strand shown
# T5 sequence: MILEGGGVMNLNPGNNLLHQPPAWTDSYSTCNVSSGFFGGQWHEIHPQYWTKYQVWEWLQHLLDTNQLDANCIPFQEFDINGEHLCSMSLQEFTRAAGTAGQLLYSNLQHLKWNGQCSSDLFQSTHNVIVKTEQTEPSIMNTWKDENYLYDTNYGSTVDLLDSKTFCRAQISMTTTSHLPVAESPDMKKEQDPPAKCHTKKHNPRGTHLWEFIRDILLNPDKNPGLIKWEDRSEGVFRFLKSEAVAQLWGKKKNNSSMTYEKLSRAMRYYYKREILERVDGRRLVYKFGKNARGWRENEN
# In short: as §1
# SPI1 = SPI1 (Homo sapiens, UniProt P17947 1-270); settings: protein: recombinant; tags: N-terminal GST; dsDNA, one strand shown
# In short: as §1
# SPIB = SPIB (Homo sapiens, UniProt Q01892 1-262); settings: protein: recombinant; tags: N-terminal GST; dsDNA, one strand shown
# Chain of SPIB (Q01892 whole entry): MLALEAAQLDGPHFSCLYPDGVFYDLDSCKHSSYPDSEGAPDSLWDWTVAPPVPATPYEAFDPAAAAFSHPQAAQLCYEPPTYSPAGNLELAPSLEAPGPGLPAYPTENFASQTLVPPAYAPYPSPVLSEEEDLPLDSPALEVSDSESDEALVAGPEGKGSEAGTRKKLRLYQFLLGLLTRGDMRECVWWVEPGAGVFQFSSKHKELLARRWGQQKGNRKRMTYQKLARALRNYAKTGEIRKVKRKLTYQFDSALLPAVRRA
# In short: as §1
# ELK3 = molecular target: T6, ELK3 (Homo sapiens, UniProt P41970 1-407); settings: protein: recombinant; tags: N-terminal GST; dsDNA, one strand shown
# T6 sequence: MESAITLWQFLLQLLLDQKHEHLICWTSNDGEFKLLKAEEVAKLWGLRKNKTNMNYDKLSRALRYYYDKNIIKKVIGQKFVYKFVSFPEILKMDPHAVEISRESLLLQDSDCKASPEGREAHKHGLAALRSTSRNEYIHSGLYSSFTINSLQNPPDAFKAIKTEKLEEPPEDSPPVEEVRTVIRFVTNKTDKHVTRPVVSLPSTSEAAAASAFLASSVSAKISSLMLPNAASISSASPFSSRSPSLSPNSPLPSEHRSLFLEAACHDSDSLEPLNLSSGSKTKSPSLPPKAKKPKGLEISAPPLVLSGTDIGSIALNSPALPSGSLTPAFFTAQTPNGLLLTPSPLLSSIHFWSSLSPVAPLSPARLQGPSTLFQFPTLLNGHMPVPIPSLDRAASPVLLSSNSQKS
# In short: as §1
# FEV = molecular target: T7, FEV (Homo sapiens, UniProt Q99581 1-238); settings: protein: recombinant; tags: N-terminal GST; dsDNA, one strand shown
# T7 sequence: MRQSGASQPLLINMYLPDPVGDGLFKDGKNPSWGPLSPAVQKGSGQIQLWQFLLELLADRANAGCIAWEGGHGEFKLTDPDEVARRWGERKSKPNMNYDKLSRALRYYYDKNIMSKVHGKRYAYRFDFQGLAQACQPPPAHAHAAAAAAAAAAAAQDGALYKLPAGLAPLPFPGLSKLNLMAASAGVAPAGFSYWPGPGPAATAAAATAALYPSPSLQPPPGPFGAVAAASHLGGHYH
# In short: as §1
# ETV5 = ETV5 (Homo sapiens, UniProt P41161 1-510); settings: protein: recombinant; tags: N-terminal GST; dsDNA, one strand shown
# Chain of ETV5 (P41161 whole entry): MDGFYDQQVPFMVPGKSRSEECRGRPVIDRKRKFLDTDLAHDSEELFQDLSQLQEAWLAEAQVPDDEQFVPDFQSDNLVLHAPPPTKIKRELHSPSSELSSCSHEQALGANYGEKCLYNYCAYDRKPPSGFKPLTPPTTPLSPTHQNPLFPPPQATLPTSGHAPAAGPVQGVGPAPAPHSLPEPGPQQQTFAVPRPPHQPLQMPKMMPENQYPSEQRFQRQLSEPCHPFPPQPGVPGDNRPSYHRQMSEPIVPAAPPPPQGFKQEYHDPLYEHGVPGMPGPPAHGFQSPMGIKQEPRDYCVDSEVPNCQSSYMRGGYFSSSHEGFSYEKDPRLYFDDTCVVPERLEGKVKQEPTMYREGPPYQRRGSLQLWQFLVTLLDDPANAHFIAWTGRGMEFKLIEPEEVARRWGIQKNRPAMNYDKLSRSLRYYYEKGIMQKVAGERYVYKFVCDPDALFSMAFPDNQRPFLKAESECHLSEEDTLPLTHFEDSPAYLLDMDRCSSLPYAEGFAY
# In short: as §1
# HSF1 = HSF1 (Homo sapiens, UniProt Q00613 1-529); settings: protein: recombinant; tags: N-terminal GST; chain copies: 3; dsDNA, one strand shown
# Chain of HSF1 (Q00613 whole entry): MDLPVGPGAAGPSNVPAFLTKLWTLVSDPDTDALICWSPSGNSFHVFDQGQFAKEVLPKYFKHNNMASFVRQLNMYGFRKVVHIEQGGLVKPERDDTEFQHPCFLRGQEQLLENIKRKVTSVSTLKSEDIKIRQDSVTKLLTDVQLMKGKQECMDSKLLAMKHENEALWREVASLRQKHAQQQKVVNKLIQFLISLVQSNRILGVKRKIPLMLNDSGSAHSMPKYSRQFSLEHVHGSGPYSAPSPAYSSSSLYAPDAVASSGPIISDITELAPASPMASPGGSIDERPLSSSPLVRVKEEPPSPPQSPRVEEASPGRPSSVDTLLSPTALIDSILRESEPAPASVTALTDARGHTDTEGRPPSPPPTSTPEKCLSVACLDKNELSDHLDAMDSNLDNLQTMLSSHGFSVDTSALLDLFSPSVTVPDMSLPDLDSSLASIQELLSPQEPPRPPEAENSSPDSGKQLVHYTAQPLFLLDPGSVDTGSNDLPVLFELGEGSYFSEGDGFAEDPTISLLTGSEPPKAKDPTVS
# In short: as §1
# SPIC = molecular target: T8, SPIC (Homo sapiens, UniProt Q8N5J4 1-248); settings: protein: recombinant; tags: N-terminal GST; dsDNA, one strand shown
# T8 sequence: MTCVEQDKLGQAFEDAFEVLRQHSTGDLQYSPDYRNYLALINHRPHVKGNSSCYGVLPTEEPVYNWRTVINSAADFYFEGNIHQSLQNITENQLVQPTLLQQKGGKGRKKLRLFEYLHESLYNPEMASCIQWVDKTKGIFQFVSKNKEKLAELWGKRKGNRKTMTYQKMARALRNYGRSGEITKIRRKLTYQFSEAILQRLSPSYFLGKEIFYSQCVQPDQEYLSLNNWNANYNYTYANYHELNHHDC
# In short: as §1
# ELF4 = ELF4 (Homo sapiens, UniProt Q99607 1-663); settings: protein: recombinant; tags: N-terminal GST; dsDNA, one strand shown
# Chain of ELF4 (Q99607 whole entry): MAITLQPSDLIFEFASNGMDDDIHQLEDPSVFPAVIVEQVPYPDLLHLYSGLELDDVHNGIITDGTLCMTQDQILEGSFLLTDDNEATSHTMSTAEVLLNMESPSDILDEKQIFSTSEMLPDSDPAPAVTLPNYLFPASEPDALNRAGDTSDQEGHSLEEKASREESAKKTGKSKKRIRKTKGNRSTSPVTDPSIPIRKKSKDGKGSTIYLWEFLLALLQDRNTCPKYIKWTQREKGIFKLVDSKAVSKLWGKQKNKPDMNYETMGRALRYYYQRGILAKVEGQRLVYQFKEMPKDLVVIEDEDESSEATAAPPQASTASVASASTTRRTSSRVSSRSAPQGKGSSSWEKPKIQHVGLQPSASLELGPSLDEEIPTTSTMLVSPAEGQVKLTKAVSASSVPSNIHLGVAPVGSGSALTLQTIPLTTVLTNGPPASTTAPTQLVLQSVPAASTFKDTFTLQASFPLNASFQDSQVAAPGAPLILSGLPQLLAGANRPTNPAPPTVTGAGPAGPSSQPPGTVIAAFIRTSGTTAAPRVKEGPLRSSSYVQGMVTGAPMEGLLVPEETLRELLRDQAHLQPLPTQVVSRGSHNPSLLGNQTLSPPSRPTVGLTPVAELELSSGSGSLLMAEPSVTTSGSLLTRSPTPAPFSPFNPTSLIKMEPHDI
# In short: as §1
# ELK4 = molecular target: T9, ELK4 (Homo sapiens, UniProt P28324-2 1-405); settings: protein: recombinant; tags: N-terminal GST; dsDNA, one strand shown
# T9 sequence: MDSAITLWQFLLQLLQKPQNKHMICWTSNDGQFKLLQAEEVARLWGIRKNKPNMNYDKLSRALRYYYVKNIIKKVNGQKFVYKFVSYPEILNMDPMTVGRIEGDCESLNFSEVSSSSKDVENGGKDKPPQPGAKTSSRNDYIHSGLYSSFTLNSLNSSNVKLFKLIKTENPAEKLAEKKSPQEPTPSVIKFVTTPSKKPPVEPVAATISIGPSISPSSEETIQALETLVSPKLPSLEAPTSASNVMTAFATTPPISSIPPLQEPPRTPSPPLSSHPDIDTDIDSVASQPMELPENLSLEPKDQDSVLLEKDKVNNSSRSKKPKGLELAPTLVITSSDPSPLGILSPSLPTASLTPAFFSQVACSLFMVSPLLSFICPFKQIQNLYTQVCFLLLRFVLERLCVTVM
# In short: as §1
# ETV2 = molecular target: T10, ETV2 (Homo sapiens, UniProt O00321 1-342); settings: protein: recombinant; tags: N-terminal GST; dsDNA, one strand shown
# T10 sequence: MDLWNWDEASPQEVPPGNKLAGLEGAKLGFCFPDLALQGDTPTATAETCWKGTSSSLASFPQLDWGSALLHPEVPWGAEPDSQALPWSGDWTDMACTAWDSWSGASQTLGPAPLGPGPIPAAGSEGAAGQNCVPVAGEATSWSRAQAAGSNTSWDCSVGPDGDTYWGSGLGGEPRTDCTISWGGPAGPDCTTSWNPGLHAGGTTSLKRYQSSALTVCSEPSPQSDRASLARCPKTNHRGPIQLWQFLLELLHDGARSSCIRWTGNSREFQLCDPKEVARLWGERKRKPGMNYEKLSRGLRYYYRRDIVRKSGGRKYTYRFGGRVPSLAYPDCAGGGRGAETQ
# In short: as §1
# ELF3 = molecular target: T11, ELF3 (Homo sapiens, UniProt P78545 1-371); settings: protein: recombinant; tags: N-terminal GST; dsDNA, one strand shown
# T11 sequence: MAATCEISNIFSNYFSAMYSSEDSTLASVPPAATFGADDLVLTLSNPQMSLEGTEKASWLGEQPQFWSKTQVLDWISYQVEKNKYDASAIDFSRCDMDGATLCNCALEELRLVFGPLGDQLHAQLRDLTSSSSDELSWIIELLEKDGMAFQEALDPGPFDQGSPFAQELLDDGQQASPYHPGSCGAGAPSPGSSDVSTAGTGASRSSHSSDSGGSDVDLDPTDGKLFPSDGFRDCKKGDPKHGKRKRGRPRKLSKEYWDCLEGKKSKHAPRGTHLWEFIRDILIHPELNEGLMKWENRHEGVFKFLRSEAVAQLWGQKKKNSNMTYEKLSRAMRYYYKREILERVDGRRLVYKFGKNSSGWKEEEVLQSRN
# In short: as §1
# CRX = CRX (Homo sapiens, UniProt O43186 1-299); settings: protein: recombinant; tags: N-terminal GST; dsDNA, one strand shown
# Chain of CRX (O43186 whole entry): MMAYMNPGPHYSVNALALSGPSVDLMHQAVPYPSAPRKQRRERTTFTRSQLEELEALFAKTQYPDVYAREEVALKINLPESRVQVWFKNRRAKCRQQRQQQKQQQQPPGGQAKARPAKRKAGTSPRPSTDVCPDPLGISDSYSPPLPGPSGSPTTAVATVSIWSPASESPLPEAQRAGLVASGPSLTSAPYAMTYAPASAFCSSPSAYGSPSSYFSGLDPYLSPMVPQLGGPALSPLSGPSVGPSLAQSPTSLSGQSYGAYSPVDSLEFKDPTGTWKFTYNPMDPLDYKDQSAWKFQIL
# In short: as §1
# ETV1 = ETV1 (Homo sapiens, UniProt P50549 1-477); settings: protein: recombinant; tags: N-terminal GST; dsDNA, one strand shown
# Chain of ETV1 (P50549 whole entry): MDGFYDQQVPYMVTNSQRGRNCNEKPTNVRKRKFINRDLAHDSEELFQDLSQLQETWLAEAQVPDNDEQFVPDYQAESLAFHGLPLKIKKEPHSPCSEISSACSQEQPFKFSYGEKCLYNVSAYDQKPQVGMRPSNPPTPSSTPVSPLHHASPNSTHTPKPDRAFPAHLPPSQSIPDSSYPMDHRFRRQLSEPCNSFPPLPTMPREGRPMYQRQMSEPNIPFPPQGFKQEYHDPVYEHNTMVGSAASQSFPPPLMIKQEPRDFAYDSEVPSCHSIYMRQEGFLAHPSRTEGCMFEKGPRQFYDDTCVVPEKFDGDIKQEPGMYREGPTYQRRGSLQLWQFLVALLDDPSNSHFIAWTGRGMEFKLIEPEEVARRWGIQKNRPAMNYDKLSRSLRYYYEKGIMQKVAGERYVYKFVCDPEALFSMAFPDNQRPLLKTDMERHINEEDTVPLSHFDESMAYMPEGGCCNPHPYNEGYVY
# In short: as §1
sequence,measurement,setting,value
ATTAAT,binding signal,FLI1,"1.23 fold enrichment (6-mer frequency, TF over GST control)"
same,binding signal,ELK1,"1.24 fold enrichment (6-mer frequency, TF over GST control)"
same,binding signal,GABPA,"1.29 fold enrichment (6-mer frequency, TF over GST control)"
same,binding signal,ERG,"1.21 fold enrichment (6-mer frequency, TF over GST control)"
same,binding signal,ELF1,"1.23 fold enrichment (6-mer frequency, TF over GST control)"
same,binding signal,EHF,"1.2 fold enrichment (6-mer frequency, TF over GST control)"
same,binding signal,SPI1,"1.21 fold enrichment (6-mer frequency, TF over GST control)"
same,binding signal,SPIB,"1.24 fold enrichment (6-mer frequency, TF over GST control)"
same,binding signal,ELK3,"1.26 fold enrichment (6-mer frequency, TF over GST control)"
same,binding signal,FEV,"1.16 fold enrichment (6-mer frequency, TF over GST control)"
same,binding signal,ETV5,"1.26 fold enrichment (6-mer frequency, TF over GST control)"
same,binding signal,HSF1,"2.47 fold enrichment (6-mer frequency, TF over GST control)"
same,binding signal,SPIC,"1.18 fold enrichment (6-mer frequency, TF over GST control)"
same,binding signal,ELF4,"1.19 fold enrichment (6-mer frequency, TF over GST control)"
same,binding signal,ELK4,"1.23 fold enrichment (6-mer frequency, TF over GST control)"
same,binding signal,ETV2,"1.25 fold enrichment (6-mer frequency, TF over GST control)"
same,binding signal,ELF3,"1.05 fold enrichment (6-mer frequency, TF over GST control)"
same,binding signal,CRX,"3.95 fold enrichment (6-mer frequency, TF over GST control)"
same,binding signal,ETV1,"1.25 fold enrichment (6-mer frequency, TF over GST control)"
